This is one part of a sample in which hits are shown more often than they occur.
CtBP-E1A inh: qHTS Assay for Inhibitors of the CtBP/E1A Interaction; AID 651724, 2012; CtBP / adenovirus E1A interaction (AlphaScreen); hit rate 0.49% among 340,000; activity change, % (no concentration beside the values); AlphaScreen GST-E1A/His-CtBP binding, 1536-well; hits give low values
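AlphaScreen with 125 nM GST-E1A and 125 nM His-CtBP (5X stocks) in Tris pH 8.0, 300 mM NaCl, BSA, Tween 20, TCEP. Compounds preincubated 2 h at 37 deg C, then glutathione donor/nickel acceptor beads added for 1 h at 37 deg C in dark.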
Six1-Eya2 blk: qHTS Assay for Inhibitors of the Six1/Eya2 Interaction; Homeobox protein SIX1 (Homo sapiens) + Protein phosphatase EYA2 (Homo sapiens), …; AlphaScreen GST-Six1/His-Eya2 binding, biochemical; hits give low values; activity change, % (test concentration not listed); hit rate 0.56% among 360,000; AID 651725, 2012
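GST-Six1 + His-Eya2 (5X stock: 250/500 nM); Tris pH 8.0, 300 mM NaCl, 0.05% BSA, 0.02% Tween 20; GSH donor/Ni acceptor beads; 1 h 37 °C dark; AlphaScreen readout.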
KDM4E inh: qHTS Assay for Inhibitors of Human Jumonji Domain Containing 2E (JMJD2E); Potency, µM (titrated, usually from 57.1 µM), actives largely listed as inhibitors; Lysine-specific demethylase 4E (Homo sapiens), B2RXH2; JMJD2E catalytic domain, FDH-coupled NADH fluorescence (FDH is formaldehyde dehydrogenase); hit rate 1.6% among 230,000; active = well fitted inhibition curve with a large enough effect, not every such curve was filed as active; inconclusive = small, poorly fitted or top-dose-only effect, or another doubt; inactive = no such curve, though single readings can be large or run the other way; note: nearly all actives have a fitted effect of over 50% in size
L3MBTL1 inh: qHTS Assay for the Inhibitors of L3MBTL1; Lethal(3)malignant brain tumor-like protein 1 (Homo sapiens), Q9Y468; AlphaScreen L3MBTL1–H3K9me1 peptide binding; Potency, µM (top dose mostly 57.1 µM), most hits filed as inhibitors; hit rate 0.66% among 230,000; AID 485360, 2010; active = well fitted inhibition curve with a large enough effect; inconclusive = small, poorly fitted or top-dose-only effect; inactive = no such curve, though single readings can be large or run the other way; note: nearly all actives have a fitted effect of over 60% in size
Target sequence (Q9Y468 whole entry, looked up): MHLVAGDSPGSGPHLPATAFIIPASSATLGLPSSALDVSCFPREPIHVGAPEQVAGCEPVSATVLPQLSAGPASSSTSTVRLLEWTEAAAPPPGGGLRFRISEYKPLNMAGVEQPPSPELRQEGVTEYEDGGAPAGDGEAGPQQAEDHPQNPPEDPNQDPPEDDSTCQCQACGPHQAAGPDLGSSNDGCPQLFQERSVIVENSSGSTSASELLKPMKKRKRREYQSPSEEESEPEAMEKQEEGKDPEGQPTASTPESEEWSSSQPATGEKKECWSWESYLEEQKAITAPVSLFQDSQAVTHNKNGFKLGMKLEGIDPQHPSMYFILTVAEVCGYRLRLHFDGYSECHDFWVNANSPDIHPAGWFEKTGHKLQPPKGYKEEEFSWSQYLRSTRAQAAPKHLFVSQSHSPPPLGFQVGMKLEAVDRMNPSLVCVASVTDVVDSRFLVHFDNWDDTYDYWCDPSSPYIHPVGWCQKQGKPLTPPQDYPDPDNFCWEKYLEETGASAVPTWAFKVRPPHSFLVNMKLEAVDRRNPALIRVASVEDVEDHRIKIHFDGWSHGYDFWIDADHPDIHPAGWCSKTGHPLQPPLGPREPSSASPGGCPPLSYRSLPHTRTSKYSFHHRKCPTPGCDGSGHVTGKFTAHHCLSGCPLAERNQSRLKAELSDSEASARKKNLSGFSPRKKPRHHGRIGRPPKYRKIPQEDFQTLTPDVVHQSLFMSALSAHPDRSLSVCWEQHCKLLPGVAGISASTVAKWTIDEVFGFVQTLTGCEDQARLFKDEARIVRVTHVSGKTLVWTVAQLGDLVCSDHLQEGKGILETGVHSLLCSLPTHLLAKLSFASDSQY
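First, the protein-peptide complex forms for 30 min at room temperature (L3MBTL1 50 nM, biotinylated H3K9me1 peptide 75 nM). Next, compounds are pin-transferred and incubated 30 min. Finally, AlphaScreen beads are added and read after 30 min.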
Hits are given with their value; 0 = inactive; ? = inconclusive; - = no result shown; ! = a repeat was not active; [ ] = dose if it differs, or a comment. Cut-off read from the data, not from the text of the source, unless noted: active = activity change below about -65%; inconclusive = mostly about -30% to -63%; inactive = weaker than that.

SMILES | CtBP-E1A inh | Six1-Eya2 blk | KDM4E inh | L3MBTL1 inh
Cc1cc(O)c(C(C)C)cc1NC(=S)Nc1cc(C(C)C)c(O)cc1C | 0 | 0 | - | -
COc1ccc(C(=O)Nc2ccccc2C(=O)Nc2ccc(C(=O)O)cc2)cc1 | 0 | 0 | - | 0
Cc1cc(CNC(=O)[C@H](C)[C@H]2C[C@]2(C)[C@H](NC(=O)OCc2ccccc2)c2ccccc2)nn1C | - | - | 0 | -
CC(=O)OC1CC[C@]2(C)C(=CCC3C4CCC(C(C)CCCC(C)C)[C@]4(C)CCC32)C1 (stereo partly drawn) | - | - | 0 | -
O=C(COC(=O)c1ccccc1C(=O)c1ccccc1)Nc1cccc([N+](=O)[O-])c1 | 0 | 0 | 0 | 0
Cn1cc(C(=O)N/N=C/c2c(O)ccc3ccccc23)ccc1=O | - | -89.0 | 0 | ?
COc1ccc(C(=O)N/N=C(\C)c2ccc3c(c2)C2C=CCC2C(c2ccccc2)N3)cc1 (stereo not drawn) | 0 | 0 | 20µM | 0
COc1ccc(CC(=O)Nc2ccc(C(=O)Nc3ccccc3C(=O)O)cc2)cc1OC | -67 | -76 | 0 | 0
COc1cc(OC)c(C(=O)c2ccccc2[N+](=O)[O-])c(OC)c1 | 0 | 0 | - | -
Oc1ccc(N=Cc2ccc(O)c(O)c2)cc1 | 0 | ? | 0.631µM | 8.91µM
Oc1ccc(/C=N/N=C/c2ccc(O)c(O)c2)cc1O | 0 | 0 | - | 8.91µM
Cn1nccc1C(=O)N/N=C/c1c(O)ccc2ccccc12 | -82.8 | -86.7 | - | -
CCOC(=O)c1ccc(-n2c(O)c(/C=N/NC(=O)C3COc4ccccc4O3)c3ccccc3c2=O)cc1 (stereo not drawn) | 0 | ? | 25.1µM | 0
NC(=S)N=Nc1c(O)[nH]c2cc(F)c(F)cc12 | -71 | -65 | 0 | 0
CCOc1ccc(Oc2ccc(Cl)cc2N)cc1 | - | 0 | 0 | 0
Clc1cccc(Cl)c1C1Nc2cccc3cccc(c23)N1 | 0 | 0 | - | 14µM
CC(C)C[C@H](NC(=O)c1[nH]cnc1C(=O)Nc1ccc(CNC(=O)OC(C)(C)C)cc1)C(=O)OCc1ccccc1 | 0 | 0 | 32µM | -
C[C@H](C[C@H](N)C(=O)O)C(=O)O | - | - | 0 | -
Nc1ccc(S(=O)(=O)Nc2nccc(/C=C/c3ccc(Cl)cc3)n2)cc1 | -76 | ? | - | -
COc1ccc(C2Oc3cc(OC)cc(OC)c3CC2O)cc1 (stereo not drawn) | - | - | 0 | -
Cc1cccc(OCc2nnc(SCC(=O)N3CCCCC3)o2)c1 | 0 | 0 | - | -
Cc1ccc2ccc(C(Nc3cccc(C(F)(F)F)c3)c3cccnc3)c(O)c2n1 (stereo not drawn) | - | 0 | ? | 0
Oc1c(CN2CCc3ccccc3C2)cc(Cl)c2cccnc12 | -89 | -93 | 22µM | -
COc1ccc(C(=O)[C@]2(C)C=C(c3ccc(OC)cc3)[C@H](C)C2)cc1 | - | - | 0 | -
COc1ccc(/C=N\NC(=O)c2cc(O)c(O)c(O)c2)cc1CN1CCN(c2ccc(F)cc2)CC1 | ? | ? | 4µM | 0
SMILES | CtBP-E1A inh | Six1-Eya2 blk | KDM4E inh | L3MBTL1 inh
Cc1[nH]c2ccc(C(C)C)cc2c1CC(=O)O | 0 | 0 | ? | -
O=C(N/N=C/c1ccc(-n2ccnc2)cc1)c1cccs1 | 0 | 0 | - | -
Cc1[nH]nc2nc(SCC(=O)NCC3CCCO3)n(-c3ccc(Br)cc3)c(=N)c12 (stereo not drawn) | ? | -65 | 0 | 0
Cc1ccc(S(=O)(=O)N(C)C[C@H]2Oc3c(NC(=O)Nc4cccc5ccccc45)cccc3C(=O)N([C@@H](C)CO)C[C@@H]2C)cc1 | -75 | -71 | - | 0
Fc1ccc(N2CCN(c3nc(CN4CCOCC4)nc4scc(-c5ccccc5)c34)CC2)cc1 | - | 0 | 0 | 16µM
CN(C)c1ccc(/C=N/N(CCC(=O)NC(C)(C)C)C2=NS(=O)(=O)c3ccccc32)cc1 | 0 | 0 | - | -
O=C(NN=C1CCN(Cc2ccccc2)CC1)c1ccccc1O | 0 | 0 | ? | -
N=C1/C(=C\c2ccc(-c3ccc(C(=O)O)cc3)o2)C(=O)N=C2SC=C(c3ccccc3)N12 | 0 | 0 | ? | -
c1ccc2c(Nc3ccc4c(c3)OCCO4)c3c(nc2c1)CCCC3 | 0 | ? | 0 | -
O=C(/C=C/c1ccc(O)c(O)c1)NC(=O)c1ccccc1O | 0 | 0 | 14µM | -
O=C1Nc2ccccc2/C1=N\N=C\c1ccc(O)c(O)c1 | 0 | 0 | 7.94µM | ?
CCOc1cc(CNc2ccc(N3CCCC3)cc2)cc(Cl)c1OC | 0 | ? | 16µM | ?
Cc1ccc(Nc2nnc(SCc3cc(=O)n4cc(C)ccc4n3)s2)cc1 | -67 | 0 | 0 | 0
O=C(NN=Cc1c(O)ccc2ccccc12)c1ccncc1 | ? | -88.6 | - | -
CCc1nnc(N/N=C/c2ccc(O)c(OC)c2)n1N | 0 | 0 | - | 0[2.29 µM]
O=C(CSc1nnc(-c2ccco2)c(-c2ccco2)n1)Nc1ccccc1 | ? | ? | 16µM | 4µM
Cc1c(C(=O)Nc2nc3ccccc3[nH]2)oc2ccc(Br)cc12 | 0 | 0 | ? | 0
Cc1nnc2ccc(-c3cccc(NC(=O)c4ccc(Br)o4)c3)nn12 | -65 | ? | 0 | -
COc1cc(C(=O)Oc2ccc(Br)cc2C(=S)N2CCOCC2)cc(OC)c1OC | -71 | -83 | - | -
Nc1ccccc1N=Nc1ccccc1N | -79 | ? | - | 8.9µM
COc1ccc2c(c1)C(=O)[C@H](OC(=O)NCCc1ccc(OC)c(OC)c1)[C@@H](c1ccc(OC)c(Br)c1)O2 | - | - | 0 | -
O=C(N/N=C/c1cc(Br)c(O)c(Br)c1O)c1cccnc1 | - | -91 | - | -
O=S(=O)(Nc1ccc(N=Nc2ccc(O)c3ccccc23)cc1)c1ccccc1 | ? | ? | 0 | ?
Cc1cccc(-n2cnc(C(=O)NNC(=S)Nc3ccc(Cl)cc3)c2)n1 | -88 | -90 | ? | ?
CSc1nc(N)n2nc(C(C)(C)C)cc2n1 | 0 | 0 | 0 | 0
SMILES | CtBP-E1A inh | Six1-Eya2 blk | KDM4E inh | L3MBTL1 inh
O=C(NN=Cc1cccc(O)c1O)c1ccccc1 | -91 | -90 | - | -
COc1cccc2cc(-c3nnc(SCC(=O)Nc4ccc(NC(C)=O)cc4)n3C)oc12 | 0 | 0 | - | -
O=C1c2ccccc2C(=O)N1/N=C/c1ccc(O)c(O)c1O | ? | ? | 2.24µM | -
O=C(CNC(=O)c1n[nH]c2ccccc12)Nc1ccc(F)c(F)c1F | 0 | 0 | - | 0
O=P(Nc1ccccc1)(Nc1ccccc1)c1ccccc1 | 0 | 0 | - | -
COc1cc(C(=O)Nc2cccc(-c3nnc(-c4ccco4)o3)c2)ccc1OC(C)=O | ? | -86 | ? | 0
Cc1cc(C)cc(N=C2NC(=O)/C(=C/c3cccs3)S2)c1 | - | 0 | 0 | 0
O=C(Nc1nccs1)c1ccc(CSc2nnnn2-c2ccccc2)cc1 | -79 | -68 | 0 | 0

High-throughput results from PubChem BioAssay.
